A selection: hits, their analogues and other compounds. The true share with any hit is near 13%.
USP10 inh = human USP10 deubiquitinase inhibition; Q14694; AID 1645856; purified USP10, Ub-rhodamine fluorescence, 60 min; inhibition, % at 20 µM; 1.1% of 47,000 active
USP17 inh = inhibitors of human USP17 deubiquitinase; AID 1645855; purified USP17, Ub-rhodamine cleavage fluorescence, 3 h; A8MUK1; inhibition, % at 50 µM; 6.5% of 47,000 active
Target sequence (A8MUK1 whole entry, looked up): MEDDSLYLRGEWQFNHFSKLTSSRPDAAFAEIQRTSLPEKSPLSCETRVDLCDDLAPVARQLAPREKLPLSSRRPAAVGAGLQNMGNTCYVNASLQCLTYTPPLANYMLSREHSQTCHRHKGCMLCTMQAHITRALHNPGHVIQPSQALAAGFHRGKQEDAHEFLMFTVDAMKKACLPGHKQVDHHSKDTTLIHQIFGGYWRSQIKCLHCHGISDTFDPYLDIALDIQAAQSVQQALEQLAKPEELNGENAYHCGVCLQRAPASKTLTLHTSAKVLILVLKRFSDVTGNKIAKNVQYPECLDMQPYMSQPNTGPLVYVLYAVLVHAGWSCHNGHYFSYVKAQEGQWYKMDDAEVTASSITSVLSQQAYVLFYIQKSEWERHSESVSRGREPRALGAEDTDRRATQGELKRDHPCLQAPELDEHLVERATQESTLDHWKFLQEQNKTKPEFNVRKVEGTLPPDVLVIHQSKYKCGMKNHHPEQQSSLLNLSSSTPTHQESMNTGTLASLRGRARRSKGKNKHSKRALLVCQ
OTUD3 inh = inhibitors of human OTUD3 deubiquitinase. AID 1645858. inhibition, % at 25 µM. purified OTUD3, Ub-rhodamine fluorescence, 2 h. 0.7% of 47,000 active
USP28 inh = inhibitors of human USP28 deubiquitinase; Q96RU2; purified USP28, Ub-rhodamine cleavage fluorescence, 30 min; inhibition, % at 25 µM; 3% of 47,000 active; AID 1645857
USP8 inh = human USP8 deubiquitinase inhibition; 4.2% of 47,000 active; purified USP8, Ub-rhodamine cleavage fluorescence, 30 min; P40818; inhibition, % at 20 µM
USP30 block = human USP30 deubiquitinase inhibition. purified USP30, Ub-rhodamine cleavage fluorescence. Q70CQ3. 5.3% of 47,000 active. AID 1645860. inhibition, % at 25 µM
* marks the source's active call; other numbers are inactive results; i = inactive; · = not tested or not shown. Rule as the data show it: active = inhibition above about 30%; inactive = the rest.

SMILES	USP10 inh	USP17 inh	OTUD3 inh	USP28 inh	USP8 inh	USP30 block
CN(C)C(=O)N1Cc2ccccc2C2(CCNCC2)C1	3	22	17	16	-29	31*
COc1ccccc1NC(=O)CSc1nccn1-c1cccc(C)c1	3	-4	-6	-1	-22	-15
CC1CCCN(Cc2nc(-c3ccc(N4CCCCCC4)nc3)no2)C1 (centres undefined)	0	-1	-4	-5	2	-28
COc1ccc(C)cc1NC(=O)N1CCC2(CC1)Nc1ccccc1-n1cccc12	11	-2	8	14	13	11
COc1ccc(-c2ccc(CCC(=O)Nc3cccc4ccccc34)o2)cc1	5	·	4	-2	7	7
C/C1=C/C=C/C=C\[C@H](C)[C@@H](O)CC(=O)/C(C)=C/C[C@H](O)/C=C/[C@H](C)[C@H](O)[C@@H](C)/C=C(\C)C(=O)c2c(O)c(C)cc3c2C(=O)C=C(NC1=O)C3=O	-8	21	-64	-47	-124	-284
Cc1ccc(NC(=O)CSc2nnc(-c3ccncc3)o2)cc1F	0	46*	-2	-5	-3	6
CCOc1ccccc1NC(=O)Cn1c(-c2ccc3c(c2)OCO3)cn(-c2ccc(OC)cc2)c1=O	8	52*	3	1	-8	28
O=C(NCc1ccc(F)cc1)Nc1ccc(-c2nnc(-c3ccccc3)o2)cc1	5	72*	-2	·	4	·
CC(=O)Nc1ccc2nc(NC(=O)C34CC5CC(CC(C5)C3)C4)sc2c1	-1	37*	4	7	12	14
CC(C)C(=O)Nc1ccc2c(c1)nc(CN1CCCCCC1)n2C(C)C	0	6	6	5	6	17
O=C1CC(c2ccccc2)S(=O)(=O)c2ccccc2N1Cc1ccccc1F (centres undefined)	6	39*	8	8	14	29
O=C(Nc1ccccc1)C1COc2ccccc2C1 (centres undefined)	3	32*	0	7	0	29
CC(NC(=O)Cn1c(=O)n(-c2ccccc2)c2ncccc21)c1ccccc1 (centres undefined)	-6	0	-7	-5	1	-32
COc1cc(NC(=O)N2CCCC2c2cc(C)on2)cc(OC)c1 (centres undefined)	3	-3	0	8	12	-10
COc1c(C(CC(C)C)OC(C)=O)ccc(Oc2c(O)cc(C)cc2C=O)c1C(=O)O (centres undefined)	17	35*	15	23	-5	-21
CNc1nc2c(c(=O)n1-c1ccccc1)CCN(C(=O)c1ccc3ccccc3c1)C2	2	12	8	17	-12	43*
COC(=S)NC(=O)/C=C/c1ccccc1	8	22	23	17	24	32*
COc1ccc(-c2nsc(NC(=O)Cc3cccc4ccccc34)n2)cc1OC	-9	0	-7	33*	4	-57
Cc1cc(-c2cccc(C(=O)O)c2)nc(C2CCCN(S(C)(=O)=O)C2)n1 (centres undefined)	2	5	13	10	20	25
Cc1cc(NC(=O)COc2ccc3oc4ccccc4c3c2)no1	6	78*	-3	5	-2	21
CC1CCN(C(=O)c2c[nH]c3ccc(S(=O)(=O)N(C)Cc4ccccc4)cc3c2=O)CC1	2	-35	-8	-6	-68	-64
O=C(Nc1cccc(S(=O)(=O)NC2=NCCC2)c1)c1cc(-c2ccccc2)nc2ccccc12	-3	-5	-7	-8	1	-17
CCOC(=O)c1ccc(NC(=O)c2ccc(SCCN3CCOCC3)nc2)cc1	0	22	14	0	12	18
COc1ccc(C(=O)[C@@H]2[C@H](C(=O)OC(c3ccccc3)c3ccccc3)N3c4ccccc4C=CC3[C@@]23C(=O)Nc2ccccc23)cc1OC (some centres undefined)	-5	-123	-120	-201	-58	i
SMILES	USP10 inh	USP17 inh	OTUD3 inh	USP28 inh	USP8 inh	USP30 block
COc1ccc(CC(=O)Nc2ccc3nc(N4CCOCC4)cc(C)c3c2)cc1	-1	53*	9	22	21	38*
O=C(Nc1nnc(-c2ccc(F)cc2)s1)c1c(F)cccc1F	-3	41*	11	11	-10	26
N#Cc1ccc(Cn2nnc(-c3cccc(Cl)c3)n2)cc1	12	12	-3	73*	7	7
COc1ccc(CC(=O)OCC(=O)N2c3ccccc3NC(=O)C2(C)C)cc1	9	34*	7	13	33*	-12
O=C(C1CCC1)N1C[C@@H]2CCN(c3ncccn3)C[C@@H]2C1	1	0	4	0	6	1
CC1(C)O[C@@](C)([C@H]2CC3(CCN(C(=O)c4ccccc4)CC3)CO2)CC[C@@H]1O	2	-4	0	0	2	10
COc1cccc(-n2cc(-c3nc(-c4cccnc4)no3)c3ccccc3c2=O)c1	2	28	14	15	23	31*
COc1ccc(C(=O)CSc2nc(N)c(NC(=O)c3ccco3)c(=O)[nH]2)cc1	-1	-29	3	3	-241	-5
O=C(Nc1nc2c(s1)CCCC2)c1cccc(Cl)c1Cl	6	16	8	38*	15	-2
O=C(Cn1c(=O)n(Cc2ccco2)c(=O)c2ccc(C(=O)NC3CCCC3)cc21)NCc1ccco1	20	55*	15	28	45*	-15
Cn1cc(CN2CCc3c(nc(-c4cccnc4)[nH]c3=O)C2)c2ccccc21	-3	0	0	-2	9	-19
CC(C)c1ccc(OCC(=O)NCC2(N3CCN(C)CC3)CCCCC2)cc1	0	-2	13	16	-4	30*
CCn1c(=O)n(CC(=O)c2ccccc2F)c2c(C(N)=O)nc(-c3ccco3)nc21	-6	26	-7	-1	24	-106
COc1ccccc1CNC(=O)C1CCCN(c2nc3c(C)cc(C)cc3s2)C1 (centres undefined)	1	-3	1	-14	-16	6
O=c1c2cc([N+](=O)[O-])ccc2nc(CN2CCC(Cc3ccccc3)CC2)n1-c1ccccc1F	0	-6	-11	-1	-75	-31
CC(C)NC(=O)Cn1ccn2nc(-c3ccc(Cl)cc3)cc2c1=O	23	82*	-1	18	18	47*
CNC(=O)CN1CCC[C@@H]2NC(=O)c3ccccc3OCC/C=C/C[C@@H]21	0	-3	0	1	0	-2
O=C(Nc1cc2c3c(c1)CC(=O)N3CCC2)c1ccc(F)cc1	-1	-2	-4	9	33*	-29
COCCn1c(=S)[nH]c2cc(C(=O)NCCSCc3ccccc3)ccc2c1=O	21	27	8	17	9	71*
COc1ccccc1NC(=O)NCc1nnnn1-c1ccccc1	3	10	14	15	3	32*
CN1CCN(c2nc(N3CCCC3)nc3c2cnn3C)CC1	1	-2	0	1	-152	2
O=C(NC1CCSC1)c1ccccc1Cl (centres undefined)	0	14	6	·	2	·

Assay outcomes (PubChem)
